# Source: PubChem BioAssay
# M1 antag = antagonists of rat M1 muscarinic receptor; CHO-M1 cells, Fluo-4 calcium, ACh EC80 antagonist mode; hits give low values; B-score at 10 µM; 64,000 tested, 3.4% active; AID 628, 2007;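 active = calcium fluorescence response, raw or row-and-column corrected B-score, differing from the plate sample mean either way at a set confidence level, mostly lower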
# Target sequence (P08482 whole entry, looked up): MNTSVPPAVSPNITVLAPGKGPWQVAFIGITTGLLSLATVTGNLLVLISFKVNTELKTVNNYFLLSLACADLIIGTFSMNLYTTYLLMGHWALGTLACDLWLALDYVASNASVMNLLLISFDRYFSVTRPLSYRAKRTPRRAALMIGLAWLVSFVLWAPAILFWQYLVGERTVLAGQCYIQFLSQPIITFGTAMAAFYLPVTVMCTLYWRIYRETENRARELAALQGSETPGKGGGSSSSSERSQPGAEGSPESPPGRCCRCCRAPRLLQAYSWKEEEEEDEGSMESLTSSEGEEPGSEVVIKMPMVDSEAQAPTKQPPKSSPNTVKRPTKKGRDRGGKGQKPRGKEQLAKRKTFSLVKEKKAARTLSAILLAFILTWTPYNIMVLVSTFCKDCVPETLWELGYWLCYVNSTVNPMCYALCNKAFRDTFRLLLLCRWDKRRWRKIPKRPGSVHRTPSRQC
# Cav3 T inh = Cav3.2 calcium influx blockers – cell-based, Fluo-4 calcium fluorescence, FDSS, MLSMR library, primary screen; Voltage-dependent T-type calcium channel subunit alpha-1H (Homo sapiens), O95180; Cav3.2-expressing cells; hits give low values; B-score at 10 µM; 100,000 tested, 4% active;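 active = single-dose well whose peak fluorescence ratio is a statistical outlier from its plate by either plate-standardised score or position-corrected B-score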
# M1 agonist = M1 muscarinic receptor agonists, primary screen, CHO-M1 cells, Fluo-4 calcium, agonist mode. Muscarinic acetylcholine receptor M1. Fluo-4 calcium fluorescence; hits give high values. B-score at 10 µM. 64,000 tested, 3% active;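 active = fluorescence rise, raw or as B-score row- and column-corrected plate score, outside the 99.7% band of its plate's samples, either direction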
# PLAP activator = PLAP enzyme activators, biochemical, luminescence, HTS; Alkaline phosphatase, placental type (Homo sapiens), P05187; purified PLAP enzyme, luminescent substrate read-out; hits give high values; activation fold at 20 µM; 96,000 tested, 1.2% active; in the data active = activation fold above about 2
# M1 antag conf = rat M1 muscarinic receptor antagonists, confirmation, CHO cells, Fluo-4 calcium, duplicate | 1,700 tested, 43% active | shares compounds with M1 antag | AID 677, 2007 | calcium response (max-min fluorescence) at 10 µM | ACh EC80 antagonism; hits give low values;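 active = calcium response below the same-plate mean of wells given acetylcholine alone at its 80%-effect dose, minus 3 SD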;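 also: raw fluorescence intensity difference in arbitrary instrument units and not normalized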
# mGluR4 antag = human mGluR4 response to M1 antagonist hits, M1 allosteric modulator project, cell-based, antagonist mode, secondary assay 1; shares compounds with M1 antag; CHO-mGluR4 calcium flux, Fluo-4 fluorescence, glutamate EC80; hits give low values; fluorescence response (max-min) at 10 µM; 1,700 tested, 0.9% active;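 active = fluorescence response below the plate's average for near-maximal glutamate wells, less 3 SD of those wells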;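 also: raw unnormalized fluorescence span taken in the window right after glutamate addition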
# * marks the source's active call; other numbers are inactive results; nt = no result shown. In the library only some 7.6% were active in any assay of this set; here they are far more common.
SMILES,M1 antag,Cav3 T inh,M1 agonist,PLAP activator,M1 antag conf,mGluR4 antag
N#C/C(C(=O)c1ccccc1)=C1/CCCCCN1,-2.43*,-0.56,0.567,0.9,525,259
O=C1Nc2cc(S(=O)(=O)N3CCCC3)ccc2N2CCCC12 (stereo not drawn),nt,-2.06,nt,1.3,nt,nt
Cc1ccc(NC(=O)c2c(-c3c(F)cccc3Cl)noc2C)cc1F,-13.5*,-8.29*,0.262,0.7,638,251
Cc1c(C(=O)N(C)Cc2ccccc2)oc2ccc(S(=O)(=O)N3CCCC3)cc12,-2.33*,-3.96,2.54,1.7,590,249
COc1ccc(-c2nnc(NC(=O)c3ccc(S(=O)(=O)N4CCCc5ccccc54)cc3)o2)cc1,0.0784,nt,-0.19,0.9,nt,nt
CCOC(=O)N1CCN(C(=O)c2oc3ccc(S(=O)(=O)N4CCCCCC4)cc3c2C)CC1,-1.96*,1.95,-0.151,1.4,598,236
CCC(CC)NC(=O)COC(=O)c1cccc(C)c1O,nt,-1.17,nt,0.8,nt,nt
CS(=O)(=O)Nc1ccccc1C(=O)Nc1cccc(Cl)c1,-2.48*,-0.617,1.59,1.2,627,187
COC(=O)C1=CNC=C(C(=O)OC)C1c1ccc(C(=O)OC)cc1,-3.21*,-1.6,-0.019,2*,398*,220
CCC(=O)N1CCCc2cc(S(=O)(=O)N3CCCc4ccccc43)ccc21,0.673,-1.35,-0.551,1.7,nt,nt
CC(NC(=O)c1ccc(N(C)C)cc1)C(c1cccs1)N1CCN(C)CC1 (stereo not drawn),-3.93*,-0.265,0.187,1.4,632,183
Cc1csc(NC(=O)c2ccccc2C(=O)O)n1,-3.03*,0.948,-0.175,0.8,605,254
Cc1c(N=C/C=C/c2ccccc2)c(=O)n(-c2ccccc2)n1C,-11.4*,1.04,0.0194,1,23.7*,187
CC(C)(C)n1nnnc1C(c1cccs1)N1CCCC2(CCCCC2)C1 (stereo not drawn),nt,-3.91,nt,nt,nt,nt
CCc1c(C(=O)NC2CCCC2)csc1C,-2.24*,-2.64,2.03,0.9,653,190
O=C1C(Cl)=C(N2CCCCCC2)C(=O)N1c1ccccc1,-3.06*,-1,0.126,1,219*,148
COC(=O)C1=C2c3[nH]c4ccccc4c3CCN2C(=O)CC1,nt,-2.03,nt,nt,nt,nt
CCOC(=O)N1CCN(C(=O)CS(=O)(=O)c2cn(Cc3ccccc3Cl)c3ccccc23)CC1,nt,0.134,nt,1.2,nt,nt
COC(=O)c1ccc([C@H]2C=C(C(=O)O)O[C@@H](OCc3ccc(CO)cc3)C2)cc1,nt,0.151,nt,nt,nt,nt
Cc1ccc(C2=CC(c3ccccc3)n3ncnc3N2)cc1 (stereo not drawn),nt,-0.739,nt,nt,nt,nt
O=C(Nc1cccc(Cl)c1)N(CCN1CCOCC1)Cc1cccc(Cl)c1,-2.41*,-1.35,1.02,1.9,255*,227
COC(=O)N(C)CCCC1(C)C(=O)N(C)c2ccc(O)cc21 (stereo not drawn),-4.82*,0.476,-0.0943,1.1,667,260
CN(Cc1ccccc1)Cc1nc2c(c(=O)n(C)c(=O)n2C)n1Cc1ccc(F)cc1,-2.57*,-4.33*,0.3,1.5,657,223
Cc1nc(CS(=O)(=O)c2ccccc2)cc(N2CCOCC2)n1,nt,-0.361,nt,1,nt,nt
Cc1ccc(-n2ncc3c(=O)n(CC(=O)NCC4CCCO4)cnc32)cc1 (stereo not drawn),1.44,0.842,-0.384,1.2,nt,nt
SMILES,M1 antag,Cav3 T inh,M1 agonist,PLAP activator,M1 antag conf,mGluR4 antag
O=C(N/C(=N\O)c1ccccc1)Nc1ccc(Cl)cc1,-3.46*,-4.98*,-0.36,1,487,210
CCOc1cc(N2CCOCC2)c(OCC)cc1NC(=O)COC(=O)CCc1c[nH]c2ccccc12,-0.207,0.535,-0.00107,1.5,nt,nt
COC(=O)c1[nH]c2ccccc2c1NC(=O)CNC1CCCCC1,-1.54,0.654,-0.428,1.4,nt,nt
CC(C)NC(=O)C(Sc1ccccc1)c1ccccc1 (stereo not drawn),nt,-0.291,nt,1.1,nt,nt
Cc1csc(NC(=O)c2cccc(S(=O)(=O)N3CCCCC3)c2)n1,0.274,-2.6,0.0094,0.9,nt,nt
Cn1c(CCN2CCCCC2)nc2cc(NS(=O)(=O)c3ccc(F)cc3)ccc21,-1.82*,0.176,-0.522,1.4,474*,207
COc1cc(/C=C2/C(=N)N3C=CSC3=NC2=O)ccc1OCCCOc1cc(C)ccc1C,nt,0.236,nt,1.2,nt,nt
O=C(NCCCN1CCC(Cc2ccccc2)CC1)C1CC(=O)N(C2CCCC2)C1 (stereo not drawn),-3.32*,-0.446,-0.0109,1.6,508*,255
O=C(Oc1ccc(-n2cnnn2)cc1)c1ccco1,-0.742,0.7,-0.777,1.1,nt,nt
CCOC(=O)CC(=O)CSc1ccc2nnc(-c3cccc(F)c3)n2n1,0.114,1.35,-0.584,1.2,nt,nt
CCSc1nnc(CNc2ccc(F)cc2)n1CC1CCCO1 (stereo not drawn),1,0.796,-0.0131,1.1,nt,nt
CCn1c(CNc2ccc(F)cc2)nnc1SCCN1CCCCC1,-3.27*,0.653,0.48,1.1,570*,149
O=C1CC(N2CCN(c3ccccc3Cl)CC2)C(=O)N1c1cccc(F)c1 (stereo not drawn),-1.74*,-0.979,0.543,1.1,650,229
COc1ccc(CCNC(=O)CSC2=Nc3ccccc3C3=NC(C(C)C)C(=O)N23)cc1OC (stereo not drawn),-3.47*,nt,-1.36,1.1,565,228
Cc1cccc(S(=O)(=O)c2c(N)n(Cc3ccco3)c3nc4ccccc4nc23)c1,1.07,-2.5,0.0376,1.9,nt,nt
CCOC(=O)C1=C(c2ccccc2)OC(N)=C(C#N)C1c1ccc(Cl)s1 (stereo not drawn),nt,-1.65,nt,0.8,nt,nt
O=S1(=O)N=C(N2CCCc3ccccc32)c2ccccc21,-0.354,1.52,-0.433,1.1,nt,nt
CN(C)C(=O)N1CCC(C(=O)NCC2CCCO2)CC1 (stereo not drawn),-0.0462,nt,-0.812,0.9,nt,nt
CCCCOc1ccccc1C1C(C(=O)OC)=CN(CC)C=C1C(=O)OC,-0.972,nt,-1.31,1.6,nt,nt
Cc1cccc(NC(=O)C2CCN(S(=O)(=O)c3cccs3)CC2)n1,-2.95*,0.284,-1.96,0.9,637,270
COc1ccc(CCN(C(=O)c2ccc(F)cc2)C2=CC3CCC(C2)N3C)cc1OC (stereo not drawn),-0.622,nt,1.14,1.6,nt,nt
Cc1nc2sc3c(c2c2nnc(SCC(=O)NCc4ccco4)n12)CCCC3,-2.74*,-1.14,-1.04,1.6,618,215
N#CC1=C(N)N2C(=C(C#N)C1c1ccccc1)Sc1ccccc12 (stereo not drawn),0.565,-0.737,25.9,0.7,nt,nt
Cc1ccc(C(=O)C(C(=O)/C=C/c2ccccc2)=C2SCCCS2)cc1,nt,-1.69,nt,nt,nt,nt
CCN(CC)c1ccc(C2C(C(=O)OCCOC(C)C)=C(C)NC3=C2C(=O)CCC3)cc1 (stereo not drawn),-11.2*,-2.54,-0.0589,1.8,144*,236
O=C(NC1CCCCC1)c1sc(=S)n2c1[nH]c(=O)c1ccccc12,-1.84*,-6.31*,2.64,1.3,529,243
CC1=CC(=C2C(=O)c3ccccc3C2=O)C=C(C)O1,-1.14*,nt,0.0931,1,546,204
